From PubChem BioAssay (NCI)
About 83,000 compounds went through this panel and 20% of them were active in at least one assay; those are over-represented in the sample as a whole.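 Growth was measured after 48 h exposure to one concentration of compound in 96-well plates. Values under 10 count as active.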 Unmarked numbers belong to inactive results. Active and inactive are the calls of the source.

Each molecule was assayed on OVCAR-3 ovarian (assay: NCI-60 one-dose screen, 48 h (100 = growth as untreated, 0 = no growth, -100 = all killed)). Conditions: 10 µM unless noted.
Description: Growth inhibition of the OVCAR-3 human tumor cell line is measured as a screen for anti-cancer activity. Cells are grown in 96 well plates and exposed to the test compound for 48 hours. Compounds are tested at a single concentration, which is 10^-5 M for most compounds. The reported endpoint is percent growth (GI% or GIPRCNT), where numbers from 0 - 100% represent growth inhibition, and numbers from -100% - 0 represent cell death. For example, a value of 40 represents 60% growth inhibition. A value of 0 means no net growth occurred over the course of the experiment. A value of -40 indicates 40% of cells at the beginning of the experiment died by the end of the experiment. A value of -100 means all cells are dead at the end of the experiment.
NCI-60 Human Tumor Cell Lines Screen was performed using the standard one-dose NCI protocol, which is described in more detail at https://dtp.cancer.gov/discovery_development/nci-60/default.htm.
Compounds with GIPRCNT values below 10 were considered active. Activity score was based on GIPRCNT using the following formula: […]
Score is 0 for GIPRCNT values of 100 or above, 50 for GIPRCNT values of 0, and 100 for GIPRCNT values of -100.

| Structure (SMILES) | growth |
| --- | --- |
| Cc1cc2cn3c4ccc(O)cc4[nH]c(=O)c3c2cc1C | -34.9% (active) |
| N#Cc1c2ncccc2c2nnc3cc(Cl)c(Cl)cc3n12 | 70.2% |
| Clc1ccc(N/N=C/c2ccccn2)nc1 | 22.3% |
| CCCC(=O)Nc1ccccc1C(=O)O | 94.7% |
| COc1cc(-c2c3c(cn2CCN2CCCCC2)-c2oncc2CC3)cc(OC)c1OC | 113% |
| CCCCCCC(=O)C(C)C | 107% |
| CCCCCCCCC1OC1CCCCCCCC(=O)O (stereo not given) | 108% |
| CCCCCCCCc1ccc(OCCOCC[N+](C)(C)CC)cc1 (tested in a mixture with another compound) | 20.6% |
| CC(=O)Oc1cc2ccccc2cc1C(C)C | 115% |
| C[C@H]1C[C@@H](n2cnc3c(N)nccc32)[C@H](O)[C@@H]1O | 120% |
| COC(=O)c1ccc2[nH]c(O)c(C(=Nc3ccc(N(C)C(=O)CN4CCN(C)CC4)cc3)c3ccc(CCO)cc3)c2c1 | 52.5% |
| O=C1CSC(c2ccccc2Cl)N1c1nnc(-c2ccncc2)o1 (stereo not given) | 108% |
| O=C1OC(c2ccc(-c3ccccc3)cc2)=C/C1=C/c1c2ccccc2cc2ccccc12 | 97.9% |
| N#Cc1ccc(OCc2nc(N)nc(N)c2-c2ccc(Cl)c(Cl)c2)cc1 | 45.8% |
| CCc1c(C)c2ccc(OCC(=O)N=Nc3c(O)[nH]c4ccccc34)c(C)c2oc1=O | -58.2% (active) |
| CC(=O)OCC1O[C@@H](OC(C)=O)[C@@H](NC(=O)NS(=O)(=O)c2ccccc2)C(OC(C)=O)[C@@H]1OC(C)=O (stereo not given in full) | 110% |
| Cc1ccc(S(=O)(=O)Nc2cccc(Cn3c(=O)[nH]c4ccc(Oc5ncccn5)cc4c3=O)c2)cc1 | 38.9% |
| CC1C(=O)CCCC1=O | 118% |
| Nc1nc2c(c3ncncc13)C(c1cccc(C(F)(F)F)c1)Cc1ncncc1-2 (stereo not given) | 2.43% (active) |
| Nc1nc(-c2cccc(Br)c2)cc(-c2cc3ccccc3oc2=O)n1 | 99.6% |

| Structure (SMILES) | growth |
| --- | --- |
| Cc1ccc(OCCn2ccc(=O)n(CCOc3ccc(Cl)cc3C(=O)c3cc(C)cc(C)c3)c2=O)cc1 | 25.1% |
| CN(CCC#N)c1ccc(/C=C(\C#N)c2cccc(C(F)(F)F)c2)cc1 | 69.4% |
| CCCCCCCCC/C(=N\NC(=O)c1ccncc1)c1ccc(O)c(O)c1O | 25.6% |
| CC(O)CN(CCO)CCN(CCO)CC(C)O (stereo not given) | 112% |
| Cc1c(CN(C)C)cc(C(C)C)cc1C(C)C | 120% |
| COc1ccc(CN2C(=O)/C(=C\C(=O)c3ccc(OCCN4CCCCC4)cc3)c3ccccc32)cc1 | 44.3% |
| O=C1c2ccccc2CCc2ccccc21 | 103% |
| COC(=O)C(C(=O)OC)C(Br)C(Br)C(Br)c1ccccc1 (stereo not given) | 92.6% |
| Cc1ccc(CC(=O)O)c(C)c1 | 103% |
| CC1(c2ccc(Br)cc2)NC(=O)NC1=O (stereo not given) | 104% |
| Nc1cc(N)c2nc(-c3ccccc3)c(NCCc3ccc(Cl)c(Cl)c3)nc2c1 | -91.2% (active) |
| CCC(C)CC(N)O (stereo not given) | 110% |
| O=C(Nc1cccc2[nH]c(C(F)(F)F)nc12)c1ccc(F)cc1 | 66% |
| CCCCCCCCCCCCCCCCCC1=NCCN1CCNC(C)=O | 94.7% |
| O=C(/C=C1\C(=O)N(Cc2ccccc2)c2ccccc21)c1ccc(OCCN2CCCCC2)cc1 | -37% (active) |
| COc1cccc(Cn2cc3c(c2)-c2oncc2CC3)c1 | -30.4% (active) |
| CC(=O)Nc1nc(C)c(C(=O)N/N=C/N2CCCCC2)s1 | 128% |
| COC(=O)[C@H](Cc1cn(C)cn1)NC(=O)[C@H](CC(=O)OCc1ccccc1)NC(=O)Nc1cc(C(F)(F)F)cc(C(F)(F)F)c1 | -99% [100 µM] (active) |
| COc1ccccc1CNCCCN1C(=O)c2ccc3c4c(ccc(c24)C1=O)C(=O)N(CCCNCc1ccccc1OC)C3=O | -59.9% (active) |
| O=C(c1ccccc1)c1ccccc1-c1ccccc1 | 13.3% |
